# Data taken from PubChem BioAssay.
# Values joined by “and” are separate entries in the source; they are usually repeats but may differ in a detail not shown here. Identical values can stand only once. Active and inactive are the calls of the source.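 The calls were made as follows, unless noted: active = compounds whose cell count with miR-34 switched on is under 0.7 times the count with it off; inactive = the rest.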
# Assays:
# [1] = hESC survival regulators, cell-based (AID 493140; call rule not given here;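 also: cells exposed to compounds for four days before counting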); conditions: human embryonic stem cell survival screen; stronger effect = higher value
# [2] = liver-stage malaria parasite growth inhibition, primary screen, cell-based, HepG2, luciferase luminescence, HepG2 viability (AID 624349; in the data active = parasite load remaining mostly below about 12%, no sharp cut-off; inactive = mostly above about 10%;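 also: 100% = mean of DMSO negative control wells on the same plate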); conditions: P. berghei liver stage in HepG2, luciferase luminescence, concentration not given here; parasite load remaining: stronger effect = lower value; viability: measured here: HepG2 viability without parasites
# [3] = stimulators of nuclear beta-catenin in C2C12, primary screen, imaging, WNT3A-conditioned medium, mouse C2C12, NPC library (AID 1117326; in the data active = nuclear beta-catenin stimulation mostly above about 4.2%, no sharp cut-off; inactive = mostly below about 10%; also: reference of the scale not given here); conditions: stronger effect = higher value
# [4] = stimulators of insulin release from INS-1E, primary screen, cell-based, 5 mM glucose, NPC library (AID 1117329;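 active = compound raises insulin release from rat beta cells at 5 mM glucose, no numeric limit stated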; also: reference of the scale not given here); conditions: rat INS-1E insulin secretion, at 10 µM, stronger effect = higher value
# [5] = growth inhibition of GSK3B-pretreated HCT116 cells – cell-based, CellTiter-Glo, 0.2 to 20 µM (AID 1117336;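 active = compounds lowering colon cancer cell viability after pretreatment blocking the GSK3B kinase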); conditions: HCT116 viability after GSK3B inhibitor, at 20 µM, stronger effect = higher value
# [6] = inhibition of endothelial tube formation, primary screen, imaging, VEGF stimulated, CD31 staining, tube area, NPC library (AID 1117340;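 active = compound that reduces growth-factor-driven endothelial tube area in a mixed cell culture, no cutoff stated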); conditions: VEGF-stimulated ADSC/ECFC co-culture, at 10 µM, stronger effect = higher value
# [7] = glucagon-like peptide 1 release enhancers, primary assay, NCI-H716 cell line, NPC library (AID 1117341;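 active = compound raises GLP1 secretion from the human gut endocrine cells, with no numeric limit stated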; also: reference of the scale not given here); conditions: NCI-H716 cells, at 10 µM, stronger effect = higher value
# [8] = HCT116 colon cancer cell growth inhibition, primary screen, CellTiter-Glo luminescence, NPC library (AID 1117342;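 active = compounds that lower survival of HCT116 colon cancer cells in the luminescence readout, no numeric limit stated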); conditions: at 20 µM (top of the series)
# [9] = CellTiter-Glo luminescent readout of SW480 viability loss, NPC library primary (AID 1117343;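 active = compounds that lower viability of the colon cancer cells in the luminescence readout, with no numeric limit stated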); conditions: CellTiter-Glo luminescence; at 20 µM (top of the series) unless noted
# [10] = decreased DLD-1 cellular survival, CellTiter-Glo luminescent readout, NPC compound collection, primary HTS (AID 1117346;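 active = compounds that lower survival of DLD-1 colon cancer cells in the luminescence readout, no cutoff given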); conditions: DLD-1 viability, CellTiter-Glo luminescence; at 20 µM (top of the series)
# [11] = sensitizers of A549 cells to miR-34 induction, primary screen, imaging, A549 dox-inducible miR-34, nuclei and caspase counts (AID 1347080); conditions: A549 miR-34 inducible, Hoechst nuclei count, 48 h
# [12] = survival rescue of mitochondrial mutant cells in low glucose, primary screen, MELAS cybrids, Rieske KO mouse fibroblasts, CellTiter-Glo (AID 1508586;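 active = mean z-score across replicates of 1.96 or higher in either the MELAS or the Rieske mutant cell line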;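 also: z relative to plate mean and SD of compound and empty wells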)
# [13] = viability rescue of complex I mutant cybrids, primary screen, cell-based, galactose medium, ATP luminescence (AID 1645843;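 active = z-score of at least 1.8 in each of two replicates, scored against plate mean and spread of sample wells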;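 also: positive z means more ATP and so rescue of galactose-driven cybrid death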); conditions: complex I mutant cybrid cells, 72 h, stronger effect = higher value
# [14] = biological target: NAD(+) hydrolase SARM1 (Homo sapiens) (UniProt Q6SZW1); assay: SARM1 TIR NADase inhibitors, cell lysate, NAD-Glo luminescence (AID 1508614;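 active = compound whose remaining NAD level is above about 45 nM, limit read from the data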;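 also: higher remaining NAD means stronger inhibition of SARM1 NADase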); conditions: SAM-TIR HEK293T lysate NADase, at 1 µM, stronger effect = higher value
# Sequence of NAD(+) hydrolase SARM1 (Homo sapiens) (Q6SZW1 whole entry, looked up): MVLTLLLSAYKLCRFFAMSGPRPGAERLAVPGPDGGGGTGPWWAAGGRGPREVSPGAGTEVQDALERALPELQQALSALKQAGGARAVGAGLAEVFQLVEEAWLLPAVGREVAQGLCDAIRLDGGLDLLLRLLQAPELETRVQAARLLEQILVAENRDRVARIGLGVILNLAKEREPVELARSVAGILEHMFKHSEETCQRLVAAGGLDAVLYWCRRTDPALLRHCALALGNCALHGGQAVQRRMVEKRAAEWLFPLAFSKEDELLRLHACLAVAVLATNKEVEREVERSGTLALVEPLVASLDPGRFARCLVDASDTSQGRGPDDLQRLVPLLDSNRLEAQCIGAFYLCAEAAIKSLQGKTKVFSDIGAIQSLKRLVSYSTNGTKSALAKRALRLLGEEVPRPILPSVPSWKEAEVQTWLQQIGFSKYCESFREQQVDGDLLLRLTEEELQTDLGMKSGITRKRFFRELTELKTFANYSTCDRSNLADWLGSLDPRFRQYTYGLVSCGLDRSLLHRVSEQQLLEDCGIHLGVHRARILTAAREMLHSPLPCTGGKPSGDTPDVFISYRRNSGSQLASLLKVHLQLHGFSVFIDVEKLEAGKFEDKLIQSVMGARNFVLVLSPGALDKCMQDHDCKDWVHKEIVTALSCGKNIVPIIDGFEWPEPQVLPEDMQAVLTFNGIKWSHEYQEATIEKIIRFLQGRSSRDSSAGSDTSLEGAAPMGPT
# [15] = stronger effect = lower value, cell number ratio, induced over uninduced
# [16] = measured here: relative caspase fold change +Dox/-Dox
# [17] = measured here: total cells with miR-34 induction, stronger effect = lower value
# [18] = measured here: total cells without miR-34 induction
# [19] = MELAS cybrid survival, CellTiter-Glo 48 h, stronger effect = higher value
# [20] = Rieske KO mouse fibroblast survival, CellTiter-Glo 72 h
Structure (SMILES),survival [1],parasite load remaining [2],viability [2],nuclear beta-catenin stimulation ([3]; at 10 µM),"nuclear beta-catenin stimulation ([3]; stimulation, at 2 µM) [%]",insulin secretion stimulation [4],viability decrease [5],tube area decrease [6],GLP1 secretion stimulation [7],inhibition of viability [8],viability decrease (inhibition) [9],viability decrease (inhibition) [10],"fold change [11, 15]","fold change [11, 16]","cell count [11, 17]","cell count [11, 18]","z-score [12, 19]","z-score [12, 20]",z-score [13],remaining NAD [14]
CCC(C)(CN(C)C)OC(=O)c1ccccc1 (stereo unspecified),26.8 (inactive),38.1% (inactive) and 188% (inactive),56.2% and 90.3%,-2.1% (inactive),-1.6,3% (inactive),-25.9% (inactive),-3.6% (inactive),-1.9% (inactive),-6.83% (inactive),7.2% (inactive),-17.6% (inactive),0.964 (inactive),0.9,8680,9000,0.476 (inactive),-0.277,–,–
CCCNC(C)C(=O)Nc1c(C)csc1C(=O)OC (stereo unspecified),18.4 (inactive),137% (inactive),71.1%,-0.2% (inactive),2,4.8% (inactive),1.9% (inactive),5.2% (inactive),-3.4% (inactive),8.5% (inactive),2.2% (inactive),2.2% (inactive),0.925 (inactive) and 0.913 (inactive),0.61 and 0.602,8960 and 8560,9680 and 9380,-0.278 (inactive) and -0.744 (inactive),-0.148 and -0.857,–,–
CN1CCN(C2=Nc3ccccc3Sc3ccc(Cl)cc32)CC1,–,45.5% (inactive),130%,-0.4% (inactive),-0.2,16.1% (inactive),83.3% (active),39.2% (inactive),19% (inactive),79.7% (active),116% (active),72.4% (active),0.882 (inactive),1.18,8380,9490,-0.876 (inactive),0.707,-0.54 (inactive),–
O=C(O)CCc1nc2ccccc2[nH]1,–,–,–,2.8% (inactive),2.5,-1.6% (inactive),3.65% (inactive),-5.8% (inactive),3.5% (inactive),-11.8% (inactive),106% (active),5.2% (inactive),0.93 (inactive),1.12,8680,9340,–,–,–,10 nM (inactive)
CC(CNC1CCCCC1)OC(=O)c1ccccc1 (stereo unspecified),2.08 (inactive),83.5% (inactive),92%,0.9% (inactive),2.3,5.6% (inactive),-14.5% (inactive),19.9% (inactive),3.9% (inactive),-12.8% (inactive),-11.7% (inactive),-10.5% (inactive),0.95 (inactive),0.946,9180,9670,-0.814 (inactive),-0.57,–,–
